Test [1] has as its target Protein kinase C gamma type (Homo sapiens) (UniProt P05129). Particulars: at 1 µM.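 Note: each value is an averaged percent inhibition of the enzyme.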
Test [2] has as its target T1, Protein kinase C iota type (Homo sapiens) (UniProt P41743).
T1 sequence (whole entry): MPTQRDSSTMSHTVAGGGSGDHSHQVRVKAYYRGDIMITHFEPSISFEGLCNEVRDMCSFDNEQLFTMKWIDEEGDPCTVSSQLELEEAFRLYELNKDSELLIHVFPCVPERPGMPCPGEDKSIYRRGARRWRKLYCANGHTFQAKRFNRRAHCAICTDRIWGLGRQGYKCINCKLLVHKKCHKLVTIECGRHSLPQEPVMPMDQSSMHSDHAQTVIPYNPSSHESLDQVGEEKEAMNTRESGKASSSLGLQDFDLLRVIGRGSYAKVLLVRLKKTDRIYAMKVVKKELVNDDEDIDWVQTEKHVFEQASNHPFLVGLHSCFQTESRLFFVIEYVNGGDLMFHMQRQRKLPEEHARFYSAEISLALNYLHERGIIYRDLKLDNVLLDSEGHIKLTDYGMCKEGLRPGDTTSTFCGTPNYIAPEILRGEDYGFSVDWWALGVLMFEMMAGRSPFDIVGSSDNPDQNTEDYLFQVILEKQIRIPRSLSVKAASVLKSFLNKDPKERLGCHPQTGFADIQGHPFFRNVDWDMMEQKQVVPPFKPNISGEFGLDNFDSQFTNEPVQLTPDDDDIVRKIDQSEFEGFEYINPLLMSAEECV
The settings on record: at 0.1 µM.

Test [3] has as its target T1, Protein kinase C iota type (Homo sapiens). Particulars: at 1 µM.
Test [4] concerns the target Protein kinase C theta type (Homo sapiens) (UniProt Q04759). The settings on record: at 0.1 µM.
The target is the same in test [5]. Particulars: at 1 µM.
In test [6] the target is Protein kinase C beta type (Homo sapiens) (UniProt P05771). Particulars: at 0.1 µM.
Protein kinase C beta type (Homo sapiens), sequence (P05771 2-671 limits assumed): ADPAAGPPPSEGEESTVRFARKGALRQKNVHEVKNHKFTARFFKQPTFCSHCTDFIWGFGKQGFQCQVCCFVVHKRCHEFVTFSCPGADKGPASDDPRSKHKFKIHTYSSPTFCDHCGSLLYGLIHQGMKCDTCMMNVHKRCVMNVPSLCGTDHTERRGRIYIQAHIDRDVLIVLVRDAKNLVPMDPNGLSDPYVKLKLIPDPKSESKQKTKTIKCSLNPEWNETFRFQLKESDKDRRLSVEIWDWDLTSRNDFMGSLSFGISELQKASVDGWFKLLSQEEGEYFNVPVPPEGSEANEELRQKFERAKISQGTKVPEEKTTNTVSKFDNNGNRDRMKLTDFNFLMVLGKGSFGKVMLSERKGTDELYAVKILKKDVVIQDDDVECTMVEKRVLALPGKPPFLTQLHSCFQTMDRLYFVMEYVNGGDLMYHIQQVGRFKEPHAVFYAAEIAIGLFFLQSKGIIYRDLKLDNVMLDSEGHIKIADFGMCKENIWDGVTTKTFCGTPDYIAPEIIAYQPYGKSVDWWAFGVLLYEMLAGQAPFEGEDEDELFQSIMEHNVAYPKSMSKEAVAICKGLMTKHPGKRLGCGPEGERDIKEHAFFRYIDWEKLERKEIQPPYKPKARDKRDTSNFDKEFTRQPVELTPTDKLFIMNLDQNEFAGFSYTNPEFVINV
The target is the same in test [7]. Particulars: at 1 µM.
For test [8], the target named is T2, Serine/threonine-protein kinase D1 (Homo sapiens) (UniProt Q15139).
T2 sequence (whole entry): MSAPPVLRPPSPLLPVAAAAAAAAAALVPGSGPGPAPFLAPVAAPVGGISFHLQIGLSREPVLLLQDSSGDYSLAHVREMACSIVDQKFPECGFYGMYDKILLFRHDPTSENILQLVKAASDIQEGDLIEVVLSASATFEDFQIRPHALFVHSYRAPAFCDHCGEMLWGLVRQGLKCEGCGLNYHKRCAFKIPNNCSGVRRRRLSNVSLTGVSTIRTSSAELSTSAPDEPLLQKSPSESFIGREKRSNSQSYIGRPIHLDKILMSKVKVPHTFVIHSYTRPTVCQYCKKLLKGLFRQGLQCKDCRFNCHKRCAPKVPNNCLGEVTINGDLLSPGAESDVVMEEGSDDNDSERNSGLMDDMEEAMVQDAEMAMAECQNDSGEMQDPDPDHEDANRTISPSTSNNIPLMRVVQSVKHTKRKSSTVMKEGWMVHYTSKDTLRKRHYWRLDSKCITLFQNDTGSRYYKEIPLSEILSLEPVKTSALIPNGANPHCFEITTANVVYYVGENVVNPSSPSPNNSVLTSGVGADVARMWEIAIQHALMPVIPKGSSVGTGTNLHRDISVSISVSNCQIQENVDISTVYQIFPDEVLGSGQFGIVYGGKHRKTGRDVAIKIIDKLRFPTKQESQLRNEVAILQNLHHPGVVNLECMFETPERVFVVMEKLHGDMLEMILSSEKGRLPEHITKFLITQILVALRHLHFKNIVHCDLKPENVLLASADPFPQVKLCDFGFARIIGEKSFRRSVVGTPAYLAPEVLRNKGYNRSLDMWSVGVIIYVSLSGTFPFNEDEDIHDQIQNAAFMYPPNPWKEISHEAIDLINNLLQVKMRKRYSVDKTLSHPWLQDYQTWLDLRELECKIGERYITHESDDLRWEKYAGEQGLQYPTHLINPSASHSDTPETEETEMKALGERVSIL
Particulars: at 0.1 µM.

Test [9] deals with T2, Serine/threonine-protein kinase D1 (Homo sapiens). The settings on record: at 1 µM.
For test [10], the target named is T3, Serine/threonine-protein kinase D2 (Homo sapiens) (UniProt Q9BZL6).
T3 sequence (whole entry): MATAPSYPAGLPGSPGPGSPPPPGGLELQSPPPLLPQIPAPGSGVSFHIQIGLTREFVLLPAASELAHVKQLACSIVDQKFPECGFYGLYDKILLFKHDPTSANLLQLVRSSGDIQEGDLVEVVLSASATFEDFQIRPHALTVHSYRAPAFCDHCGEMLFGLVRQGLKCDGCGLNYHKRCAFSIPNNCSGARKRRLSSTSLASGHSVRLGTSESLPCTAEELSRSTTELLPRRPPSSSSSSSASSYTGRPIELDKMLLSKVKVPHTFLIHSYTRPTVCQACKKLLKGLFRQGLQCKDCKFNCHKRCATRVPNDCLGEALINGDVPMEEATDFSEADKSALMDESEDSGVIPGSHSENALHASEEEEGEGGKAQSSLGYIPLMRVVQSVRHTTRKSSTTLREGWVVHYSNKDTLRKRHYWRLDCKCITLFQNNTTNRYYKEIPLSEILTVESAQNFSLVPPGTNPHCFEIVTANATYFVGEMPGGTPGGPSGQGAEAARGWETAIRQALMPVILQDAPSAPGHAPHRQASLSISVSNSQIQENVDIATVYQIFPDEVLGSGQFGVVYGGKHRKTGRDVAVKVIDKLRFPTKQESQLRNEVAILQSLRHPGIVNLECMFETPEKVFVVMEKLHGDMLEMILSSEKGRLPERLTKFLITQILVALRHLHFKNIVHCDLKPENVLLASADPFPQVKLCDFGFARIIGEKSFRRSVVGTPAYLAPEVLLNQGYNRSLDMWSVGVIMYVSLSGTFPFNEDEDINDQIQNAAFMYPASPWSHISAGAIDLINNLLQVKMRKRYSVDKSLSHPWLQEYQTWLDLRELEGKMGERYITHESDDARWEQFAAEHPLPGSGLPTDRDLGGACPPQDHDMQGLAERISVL
The settings on record: at 0.1 µM.

Test [11] has as its target T3, Serine/threonine-protein kinase D2 (Homo sapiens). The settings on record: at 1 µM.
Test [12] concerns the target T4, Serine/threonine-protein kinase D3 (Homo sapiens) (UniProt O94806).
T4 sequence (whole entry): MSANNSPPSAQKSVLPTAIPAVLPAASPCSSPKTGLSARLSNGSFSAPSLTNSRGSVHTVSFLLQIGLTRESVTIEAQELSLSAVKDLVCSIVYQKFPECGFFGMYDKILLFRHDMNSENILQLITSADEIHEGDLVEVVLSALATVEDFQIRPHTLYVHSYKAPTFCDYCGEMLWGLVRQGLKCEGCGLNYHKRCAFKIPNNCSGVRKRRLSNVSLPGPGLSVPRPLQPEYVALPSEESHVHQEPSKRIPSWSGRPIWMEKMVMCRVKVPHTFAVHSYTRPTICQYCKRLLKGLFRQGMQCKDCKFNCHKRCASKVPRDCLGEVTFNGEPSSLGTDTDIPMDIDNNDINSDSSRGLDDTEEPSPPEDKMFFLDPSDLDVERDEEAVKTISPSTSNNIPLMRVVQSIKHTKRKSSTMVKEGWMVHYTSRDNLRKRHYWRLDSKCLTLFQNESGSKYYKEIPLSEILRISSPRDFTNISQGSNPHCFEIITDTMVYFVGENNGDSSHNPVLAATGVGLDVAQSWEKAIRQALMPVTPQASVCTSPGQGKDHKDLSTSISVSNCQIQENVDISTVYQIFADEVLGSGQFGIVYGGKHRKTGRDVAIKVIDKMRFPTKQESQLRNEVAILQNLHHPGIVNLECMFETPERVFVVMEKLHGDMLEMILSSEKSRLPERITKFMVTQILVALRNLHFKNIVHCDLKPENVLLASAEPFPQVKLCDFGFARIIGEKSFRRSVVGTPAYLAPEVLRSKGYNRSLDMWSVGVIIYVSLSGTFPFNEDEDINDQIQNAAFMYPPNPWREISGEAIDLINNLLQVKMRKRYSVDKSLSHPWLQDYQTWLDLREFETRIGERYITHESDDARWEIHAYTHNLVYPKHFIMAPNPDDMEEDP
The settings on record: at 0.1 µM.

Test [13] has as its target T4, Serine/threonine-protein kinase D3 (Homo sapiens). The settings on record: at 1 µM.
The target in test [14] is T5, cGMP-dependent protein kinase 1 (Homo sapiens) (UniProt Q13976).
T5 sequence (whole entry): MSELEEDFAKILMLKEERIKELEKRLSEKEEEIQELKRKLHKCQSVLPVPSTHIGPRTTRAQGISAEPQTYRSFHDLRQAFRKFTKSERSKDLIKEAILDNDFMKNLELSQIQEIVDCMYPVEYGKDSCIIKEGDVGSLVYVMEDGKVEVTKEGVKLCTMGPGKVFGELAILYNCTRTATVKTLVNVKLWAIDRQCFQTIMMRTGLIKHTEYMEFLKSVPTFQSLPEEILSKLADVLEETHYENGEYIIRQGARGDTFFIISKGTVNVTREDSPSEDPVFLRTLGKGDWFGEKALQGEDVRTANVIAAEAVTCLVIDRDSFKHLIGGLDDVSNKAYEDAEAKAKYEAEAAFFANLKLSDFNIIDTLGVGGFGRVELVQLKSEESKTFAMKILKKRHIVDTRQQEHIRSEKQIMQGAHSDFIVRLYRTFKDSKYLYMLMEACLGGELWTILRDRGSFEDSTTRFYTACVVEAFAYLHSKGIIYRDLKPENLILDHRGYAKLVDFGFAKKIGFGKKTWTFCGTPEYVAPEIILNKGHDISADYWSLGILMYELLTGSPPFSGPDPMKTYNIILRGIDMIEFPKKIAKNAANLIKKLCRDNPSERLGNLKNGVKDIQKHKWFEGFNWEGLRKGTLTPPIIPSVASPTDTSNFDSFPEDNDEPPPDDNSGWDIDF
Particulars: at 0.1 µM.

The target of test [15] is T5, cGMP-dependent protein kinase 1 (Homo sapiens). The settings on record: at 1 µM.
For test [16], the target named is T6, cGMP-dependent protein kinase 2 (Homo sapiens) (UniProt Q13237).
T6 sequence (whole entry): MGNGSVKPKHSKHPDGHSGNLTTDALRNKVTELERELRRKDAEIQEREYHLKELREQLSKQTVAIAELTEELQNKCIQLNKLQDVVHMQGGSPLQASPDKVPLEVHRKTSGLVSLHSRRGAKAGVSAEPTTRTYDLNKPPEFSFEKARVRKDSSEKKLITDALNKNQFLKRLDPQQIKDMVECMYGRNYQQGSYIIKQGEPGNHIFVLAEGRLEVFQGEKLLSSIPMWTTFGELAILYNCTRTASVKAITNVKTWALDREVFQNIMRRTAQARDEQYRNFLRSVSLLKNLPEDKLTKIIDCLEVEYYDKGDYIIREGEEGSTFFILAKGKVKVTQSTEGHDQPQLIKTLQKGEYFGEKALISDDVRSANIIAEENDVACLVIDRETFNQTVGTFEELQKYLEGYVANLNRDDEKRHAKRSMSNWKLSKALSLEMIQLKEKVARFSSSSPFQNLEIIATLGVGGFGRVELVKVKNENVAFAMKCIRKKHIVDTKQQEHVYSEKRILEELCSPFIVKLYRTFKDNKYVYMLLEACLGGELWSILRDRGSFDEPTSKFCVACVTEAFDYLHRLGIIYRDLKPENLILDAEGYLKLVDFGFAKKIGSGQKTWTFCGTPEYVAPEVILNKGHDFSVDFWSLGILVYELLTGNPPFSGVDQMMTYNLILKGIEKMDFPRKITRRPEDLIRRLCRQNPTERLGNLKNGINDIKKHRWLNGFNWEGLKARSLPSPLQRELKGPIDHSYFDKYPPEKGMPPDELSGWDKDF
The settings on record: at 0.1 µM.

In test [17] the target is T6, cGMP-dependent protein kinase 2 (Homo sapiens). The settings on record: at 1 µM.
In test [18] the target is T7, cAMP-dependent protein kinase catalytic subunit PRKX (Homo sapiens) (UniProt P51817).
T7 sequence (whole entry): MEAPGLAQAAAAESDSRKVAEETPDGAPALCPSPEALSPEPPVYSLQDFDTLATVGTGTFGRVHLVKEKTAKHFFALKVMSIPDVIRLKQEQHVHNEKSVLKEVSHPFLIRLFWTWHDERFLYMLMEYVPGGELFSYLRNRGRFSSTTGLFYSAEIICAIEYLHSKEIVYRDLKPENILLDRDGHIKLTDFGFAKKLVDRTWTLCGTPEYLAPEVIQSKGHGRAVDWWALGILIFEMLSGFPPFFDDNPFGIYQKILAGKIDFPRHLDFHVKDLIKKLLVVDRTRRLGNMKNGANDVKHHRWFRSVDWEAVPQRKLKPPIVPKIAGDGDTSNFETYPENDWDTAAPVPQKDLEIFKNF
Particulars: at 0.1 µM.

For test [19], the target named is T7, cAMP-dependent protein kinase catalytic subunit PRKX (Homo sapiens). The settings on record: at 1 µM.
Test [20] addresses Rho-associated protein kinase 1 (Homo sapiens) (UniProt Q13464). Particulars: at 0.1 µM.

The structures appear in SMILES notation.

Protein kinase C theta type (Homo sapiens), sequence (Q04759 whole entry, looked up): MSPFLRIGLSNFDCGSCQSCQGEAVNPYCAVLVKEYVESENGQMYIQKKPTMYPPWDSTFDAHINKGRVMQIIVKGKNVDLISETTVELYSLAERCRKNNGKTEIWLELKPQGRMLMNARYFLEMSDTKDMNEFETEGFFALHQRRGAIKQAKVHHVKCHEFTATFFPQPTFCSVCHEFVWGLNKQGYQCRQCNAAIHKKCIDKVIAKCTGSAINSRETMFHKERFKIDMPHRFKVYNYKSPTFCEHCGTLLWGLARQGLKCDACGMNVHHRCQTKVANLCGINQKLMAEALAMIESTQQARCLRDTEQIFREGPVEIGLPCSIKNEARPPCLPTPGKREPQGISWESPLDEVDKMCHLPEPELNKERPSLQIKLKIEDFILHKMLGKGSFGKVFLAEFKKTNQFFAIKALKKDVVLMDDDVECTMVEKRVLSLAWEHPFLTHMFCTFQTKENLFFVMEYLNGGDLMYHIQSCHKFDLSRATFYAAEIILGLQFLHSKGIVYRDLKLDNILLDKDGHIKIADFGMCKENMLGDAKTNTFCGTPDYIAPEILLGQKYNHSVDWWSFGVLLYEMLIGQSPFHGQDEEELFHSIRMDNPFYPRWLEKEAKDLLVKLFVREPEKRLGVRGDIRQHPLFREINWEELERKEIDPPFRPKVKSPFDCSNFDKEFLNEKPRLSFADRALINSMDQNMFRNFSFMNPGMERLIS
Rho-associated protein kinase 1 (Homo sapiens), sequence (Q13464 2-1354 limits assumed): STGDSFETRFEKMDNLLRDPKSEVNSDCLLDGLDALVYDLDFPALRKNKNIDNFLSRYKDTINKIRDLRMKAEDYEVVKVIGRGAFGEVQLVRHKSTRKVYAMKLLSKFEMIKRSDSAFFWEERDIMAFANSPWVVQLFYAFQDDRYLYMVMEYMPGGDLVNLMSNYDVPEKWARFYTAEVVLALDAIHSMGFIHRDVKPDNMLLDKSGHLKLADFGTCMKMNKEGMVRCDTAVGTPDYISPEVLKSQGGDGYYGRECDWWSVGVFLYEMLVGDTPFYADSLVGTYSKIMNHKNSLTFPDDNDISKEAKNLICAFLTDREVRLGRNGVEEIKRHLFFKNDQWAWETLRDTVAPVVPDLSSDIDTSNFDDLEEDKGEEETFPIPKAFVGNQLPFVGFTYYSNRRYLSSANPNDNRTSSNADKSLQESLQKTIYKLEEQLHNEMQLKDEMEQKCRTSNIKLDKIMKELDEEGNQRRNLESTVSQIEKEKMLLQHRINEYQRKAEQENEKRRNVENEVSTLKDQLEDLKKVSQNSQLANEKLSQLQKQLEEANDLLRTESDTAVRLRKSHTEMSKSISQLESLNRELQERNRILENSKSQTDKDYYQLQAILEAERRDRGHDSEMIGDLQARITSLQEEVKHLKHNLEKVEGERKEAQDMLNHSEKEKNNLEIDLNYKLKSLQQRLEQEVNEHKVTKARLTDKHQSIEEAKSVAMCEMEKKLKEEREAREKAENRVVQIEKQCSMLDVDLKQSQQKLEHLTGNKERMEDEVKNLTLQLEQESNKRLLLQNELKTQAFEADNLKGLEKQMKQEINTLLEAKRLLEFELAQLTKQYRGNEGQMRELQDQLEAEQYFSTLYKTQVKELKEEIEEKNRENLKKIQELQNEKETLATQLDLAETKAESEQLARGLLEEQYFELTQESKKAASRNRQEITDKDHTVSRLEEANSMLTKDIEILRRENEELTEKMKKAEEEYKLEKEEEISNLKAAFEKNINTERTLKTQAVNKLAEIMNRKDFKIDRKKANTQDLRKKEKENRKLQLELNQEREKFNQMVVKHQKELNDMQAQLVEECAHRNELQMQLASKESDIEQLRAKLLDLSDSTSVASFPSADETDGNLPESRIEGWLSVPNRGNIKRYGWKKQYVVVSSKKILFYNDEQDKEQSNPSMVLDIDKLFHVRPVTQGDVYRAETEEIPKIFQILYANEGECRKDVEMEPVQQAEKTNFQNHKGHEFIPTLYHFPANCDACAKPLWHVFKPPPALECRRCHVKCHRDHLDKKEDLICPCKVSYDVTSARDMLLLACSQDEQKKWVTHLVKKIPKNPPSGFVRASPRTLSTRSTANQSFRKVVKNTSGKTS

The term inhibition denotes the drop in the measured response relative to a control, in per cent. Turning to `COc1cc(/C=N/Nc2ncnc3[nH]ncc23)ccc1O`, the inhibition in test [1] was 8.27%; in test [2], 2.83%; in test [3], 2.53%; in test [4], 2.3%; in test [5], 4.29%; in test [6], 0.58%. Moreover, the inhibition was determined as 4.16% in test [7]; 2.99% in [8]; 4.19% in test [9]; 2.81% in test [10]; 3.63% in test [11]; 2.22% in [12]. Further, the inhibition in [13] stood at 3.16%; in [14] it was 3.83%; in test [15], 14.8%; in test [16], 13.5%; in test [17], 55%; in test [18] it was 1.69%. In addition, the inhibition in test [19] stood at 3.71%; in test [20] it was 1.5%.
Turning to `COc1cc(Nc2nccc(Nc3ccc4c(C)n[nH]c4c3)n2)cc(OC)c1OC`, the inhibition in test [1] is 5.39%; in test [2], 1.08%; in test [3], 3.92%; in test [4] it was 1.17%; in [5] it was -0.29%; in test [6] it was 2.72%. The inhibition came out at 6.67% in test [7]; 2.61% in test [8]; 2.11% in [9]; 1.03% in [10]; 2.94% in test [11]; 1.3% in test [12]. The inhibition in test [13] turned out to be 2.54%; in test [14], 3.29%; in test [15], 3.61%; in test [16], 2.12%; in [17] it was 2.71%; in test [18] it was 0.71%. For the same compound, the inhibition in test [19] is -0.26%; in [20], 2.06%.

Source of the values: ChEMBL document CHEMBL1961873, “Compounds: GSK PKIS; Assays: Nanosyn kinase panel” (2012).
